Sampled rows, rich in hits. Any-hit rate of the full collection: about 0.97%.
TLR9-MyD88 inh – TLR9-MyD88 interaction inhibition; Q9NR96+Q99836; CHO BLA complementation TLR9-MyD88, CCF4 FRET ratio; inhibition, % at 4.98 µM; 340,000 tested, 0.21% active; AID 504734;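 active = inhibition above the mean over all tested compounds plus 3 SD, cut at about 21% in these data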;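 also: 0% = DMSO only wells and 100% = clavulanate BLA inhibitor control wells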
Beta2AR agonist – agonists of human beta-2 adrenergic receptor inducing internalization; P07550; Am2.2-beta2AR cells, FAP receptor internalization, flow cytometry; response, % (no concentration beside the values); 340,000 tested, 0.43% active; AID 504454;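 active = response above a set limit, near 3 SD of response in nonfluorescent compounds, cut at about 42% in these data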
Bfl-1 A1 inh – inhibitors of the anti-apoptotic protein A1, read as caspase activation; MEF A1-2A-BIM cells, Caspase-Glo 3/7 luminescence, 3 h; percent of clofoctol response, vehicle zero; caspase activation, % (no concentration beside the values); 330,000 tested, 0.066% active;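 active = over half of replicate activation scores above 10%, or exactly half above 10 with the replicate mean above 10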
TLR4-MyD88 BLA – inhibitors of human TLR4-MyD88 binding | inhibition, % at 8.4 µM | 200,000 tested, 0.18% active | AID 861 | HeLa CL3-4 TLR4/MyD88 BLA complementation, FRET ratio | O00206+Q99836; in the data active = inhibition above about 25%;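 also: 0% = vehicle and 100% = reference inhibitor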
NTR1 agonist – agonists of human neurotensin receptor NTR1; P30989; NTR1-U2OS beta-arrestin-GFP spot imaging, agonist mode; activation, % at 20 µM; 330,000 tested, 0.17% active; AID 493036;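 active = activation at or above 40% of the spot to cytoplasm intensity ratio, with at least 20 cells analyzed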;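 also: 0% = DMSO without peptide and 100% = 100 nM NTR1 peptide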
NOD2 RIPK2 PPI – blocks binding of human NOD2 to RIPK2 | O43353 | CHO BLA complementation NOD2-RIPK2, CCF4 ratio | inhibition, % at 4.98 µM | 360,000 tested, 0.38% active | AID 624267; in the data active = inhibition above about 21%;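 also: 0% = vehicle only and 100% = reference blocker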
Target sequence (O43353 whole entry, looked up): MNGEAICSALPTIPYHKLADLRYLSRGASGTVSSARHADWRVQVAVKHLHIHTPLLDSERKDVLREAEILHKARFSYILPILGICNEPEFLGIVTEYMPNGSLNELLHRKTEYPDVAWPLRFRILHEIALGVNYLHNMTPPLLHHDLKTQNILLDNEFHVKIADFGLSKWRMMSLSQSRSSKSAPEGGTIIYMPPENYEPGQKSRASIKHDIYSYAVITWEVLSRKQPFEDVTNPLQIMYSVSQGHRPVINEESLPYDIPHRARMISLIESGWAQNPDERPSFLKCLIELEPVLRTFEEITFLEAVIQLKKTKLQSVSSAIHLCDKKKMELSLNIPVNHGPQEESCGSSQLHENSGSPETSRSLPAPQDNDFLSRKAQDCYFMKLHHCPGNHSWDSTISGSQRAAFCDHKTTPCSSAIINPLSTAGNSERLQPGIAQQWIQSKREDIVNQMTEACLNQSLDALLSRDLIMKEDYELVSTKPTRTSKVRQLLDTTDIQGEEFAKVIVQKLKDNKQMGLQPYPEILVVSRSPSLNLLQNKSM
TLR4-MyD88 conf – TLR4-MyD88 interaction inhibition confirmed | 350 tested, 50% active | shares compounds with TLR4-MyD88 BLA | HeLa CL3-4 BLA complementation, CCF4 FRET ratio | inhibition, % at 8.4 µM;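 active = mean inhibition across three repeat runs above about 25% carried over from the earlier screen, limit read from the data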;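 also: plate controls were DMSO only for no effect and clavulanic acid blocking BLA at full dose for full effect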
BLA inh HeLa – counter-screen for TLR4-MyD88 inhibitors: beta-lactamase reporter inhibitors; shares compounds with TLR4-MyD88 BLA; HeLa BLA reporter, CCF4 FRET ratio; inhibition, % at 8.4 µM; 350 tested, 63% active;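 active = mean inhibition over three repeats above about 26% taken from the earlier screen, limit read from the data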;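 also: HeLa cells stably expressing beta-lactamase reporter as counterscreen for TLR4-MyD88 inhibitors; 0% = DMSO and 100% = clavulanic acid full inhibition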
NTR1 ag conf – confirmation of agonists of human NTR1. shares compounds with NTR1 agonist. 480 tested, 38% active. NTR1-U2OS beta-arrestin-GFP translocation imaging. AID 504550. activation, % at 20 µM;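 active = mean activation at 20 µM of at least 40%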;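 also: 0% = DMSO without peptide and 100% = 100 nM NTR1 peptide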
TLR9-MyD88 conf – confirmation of human TLR9-MyD88 binding inhibitors; shares compounds with TLR9-MyD88 inh; 680 tested, 51% active; CHO TLR9/MyD88 BLA complementation, CCF4 FRET ratio; AID 540250; inhibition, % at 4.98 µM;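 active = mean inhibition across three repeats above about 21% taken from the earlier screen, limit read from the data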;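 also: blue over green emission ratio reports constitutive TLR9 MyD88 association via BLA complementation; 0% = DMSO vehicle wells and 100% = clavulanate BLA inhibitor wells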
BLA counter-1 – non-selective beta-lactamase inhibitors in TLR9-MyD88 counter-screen. shares compounds with TLR9-MyD88 inh. CHO-BLA cells, CCF4 FRET ratio, BLA reporter. inhibition, % at 4.98 µM. 680 tested, 7% active. AID 540251;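 active = mean inhibition above a 50% cutoff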;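 also: counterscreen of TLR9-MyD88 hits on CMV-driven BLA in CHO-K1 cells; 0% = DMSO alone and 100% = clavulanate blocking BLA; higher means less blue over green ratio so more BLA blockade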
TLR9 CHO cytotox – counter-screen for TLR9-MyD88 inhibitors: cytotoxicity in CHO cells; shares compounds with TLR9-MyD88 inh; luminescence; inhibition, % at 4.98 µM; 680 tested, 39% active; AID 588336; in the data active = inhibition above about 11%
NOD2-RIPK2 conf – NOD2-RIPK2 interaction inhibition confirmed; shares compounds with NOD2 RIPK2 PPI; CHO cells, NOD2-RIPK2 BLA complementation, CCF4 FRET; inhibition, % at 4.98 µM; 1,200 tested, 70% active; AID 624370;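 active = mean inhibition across replicates above a set limit taken from the earlier primary screen, cut at about 21% in these data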;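 also: 0% = DMSO-only wells and the high end = clavulanate BLA-blocked wells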
BLA counter-2 – hits BLA reporter in NOD2-RIPK2 inhibitor counterscreen. 1,200 tested, 57% active. shares compounds with NOD2 RIPK2 PPI. CHO BLA reporter, CCF4 FRET ratio. inhibition, % at 4.98 µM;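 active = mean inhibition above the low-control mean inhibition plus three low-control SD, cut at about 11% in these data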;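 also: 0% = DMSO only wells and 100% = clavulanate high control wells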
* hit, by the source's call; i = inactive; . = no result shown.

SMILES	TLR9-MyD88 inh	Beta2AR agonist	Bfl-1 A1 inh	TLR4-MyD88 BLA	NTR1 agonist	NOD2 RIPK2 PPI	TLR4-MyD88 conf	BLA inh HeLa	TLR9-MyD88 conf	BLA counter-1	TLR9 CHO cytotox	NOD2-RIPK2 conf	BLA counter-2	others
O=C(NC1CCCCC1)C(c1ccccc1F)n1c(=O)c(-c2ccco2)nc2ccccc21 (stereo not given)	.	.	.	.	.	-2.4	.	.	.	.	.	.	.
O=C(CN(Cc1ccco1)C(=O)c1ccc(F)cc1F)Nc1ccccc1C(F)(F)F	5.7	-4.2	-0.1	.	-0.1	5.2	.	.	.	.	.	.	.
O=[N+]([O-])c1ccc(N/N=C\c2ccccc2OCc2ccccc2)cc1	31.2*	-0.1	-0.1	28.5*	-0.7	17.8	23.2	49.7*	22.0*	25.6	4.3	.	.
CC1CCCCC1NC(=O)CN1C(=O)c2cccc(N)c2C1=O (stereo not given)	37.5*	3.8	.	32.6*	.	46.5*	32.7*	52.3*	17.6	25.2	-0.1	41.9*	47.7*
C=CCn1c(C2CC2)n[nH]c1=S	0.5	3.0	-0.2	10.5	0.3	-6.0	.	.	.	.	.	.	.
COC(=O)C(=Cc1ccc(OCc2ccc([N+](=O)[O-])cc2)c(OC)c1)C(=O)OC	5.6	3.2	-0.3	-5.0	44.7*	1.8	.	.	.	.	.	.	.	NTR1 ag conf=75.1*
CCOC(=O)CS(=O)(=O)c1nc(-c2ccccc2)cc(C(F)(F)F)n1	30.1*	109.0*	8.7*	25.2*	1.6	85.1*	17.5	-18.0	30.0*	7.1	99.9*	84.8*	26.5*
COc1cc(/C=C2/CCCC(C(=O)C(F)(F)F)=C2O)ccc1O	3.9	20.9	0.4	.	2.9	3.1	.	.	.	.	.	.	.
CCOC(=O)N1CCN(CC(O)COCC2=CCC3CC2C3(C)C)CC1 (stereo not given)	-17.5	-3.1	0.3	-14.7	0.0	1.6	.	.	.	.	.	.	.
Cc1n[nH]c(C)c1N1C(=O)c2cccc3c(Br)ccc(c23)C1=O	48.1*	7.0	0.1	72.7*	9.1	56.7*	44.8*	78.9*	22.1*	26.4	3.9	71.4*	58.6*
CN(C(=O)c1cc2nc(-c3ccco3)cc(C(F)(F)F)n2n1)C1CCCCC1	0.5	-17.7	-0.4	-1.3	5.1	-0.8	.	.	.	.	.	.	.
CCCN1C(=O)/C(=C/c2ccc(N3CCCC3)c(C)c2)NC1=S	34.7*	i	0.1	36.7*	-4.8	35.1*	36.9*	68.6*	25.6*	27.7	2.3	49.3*	55.1*
CCCCNC(=O)c1nn(-c2ccccc2OC)c(=O)c2ccccc12	23.8*	-14.6	-0.2	25.7*	-0.8	26.1*	19.8	23.2	13.6	18.3	1.2	23.0*	23.7*
CCCCCCCCn1c2c(c(=N)c3ccccc31)CCC2	.	7.8	.	34.6*	60.9*	21.4*	22.3	27.5*	.	.	.	16.3	-2.2	NTR1 ag conf=50.4*
CCOc1ccc(S(=O)(=O)N(CC(=O)N/N=C/c2ccc(-c3ccc([N+](=O)[O-])cc3)o2)c2ccccc2)cc1	55.1*	-4.4	0.3	65.2*	3.1	35.1*	50.1*	87.1*	56.9*	58.5*	21.8*	68.2*	76.3*
COc1cc(OC)c2c(c1)OC(=O)CC2c1ccc2c(c1)OCO2 (stereo not given)	-4.9	-2.6	.	.	-0.8	-4.5	.	.	.	.	.	.	.
O=C1c2cccc3c([N+](=O)[O-])ccc(c23)C(=O)N1Cc1cccnc1	65.7*	18.7	.	77.3*	.	78.5*	79.0*	104.0*	48.6*	65.6*	71.6*	84.1*	71.4*
O=C(c1ccc(F)cc1)N1CCC(C(=O)N2CCN(S(=O)(=O)c3cccc(F)c3)CC2)CC1	-2.3	-2.8	-0.1	.	0.1	-2.9	.	.	.	.	.	.	.
O=c1oc2ccccc2cc1-c1nc2c(s1)CCc1ccccc1-2	48.7*	-2.2	-0.8	31.4*	7.5	40.1*	47.0*	81.1*	50.5*	57.5*	-1.6	68.6*	78.6*
CC(=O)c1ccc(NS(=O)(=O)c2ccc(C(C)(C)C)cc2)cc1	-3.8	9.0	1.4	-14.0	0.2	-1.6	.	.	.	.	.	.	.
Cc1ccc(NC(=O)CN(C)C(=O)Cn2ncc(Cl)c(Cl)c2=O)cc1	15.7	7.9	0.0	31.9*	.	25.3*	16.3	3.9	.	.	.	23.0*	4.9
CCN(CC)CCCN1C(=O)C(=O)/C(=C(/O)c2ccc3c(c2)OCCO3)C1c1ccco1 (stereo not given)	-8.3	-4.3	-0.2	-6.4	0.4	-2.0	.	.	.	.	.	.	.
CC(=O)C1=NN(c2ccccc2)C(c2ccc3c(c2)OCO3)N1c1ccccc1 (stereo not given)	20.1	3.2	0.5	28.0*	0.1	21.1*	16.6	35.7*	.	.	.	38.9*	49.0*
C[C@H](CO)N1C[C@H](C)[C@@H](CN(C)C(=O)Nc2ccc3c(c2)OCO3)Oc2c(NC(=O)Nc3ccccc3)cccc2C1=O	2.1	8.4	0.9	.	1.7	-11.2	.	.	.	.	.	.	.
Oc1ccc(/C=N/Nc2nc(-c3ccc(Cl)cc3)cc(C(F)(F)F)n2)cc1	-16.8	23.9	0.6	-2.3	61.2*	4.0	.	.	.	.	.	.	.	NTR1 ag conf=14.9
CN(C)c1ccc(/C=C/c2nc3ccccc3s2)cc1	30.3*	-23.4	-6.2	44.5*	-1.7	21.5*	43.8*	67.6*	46.3*	59.2*	25.5*	57.0*	69.7*
COc1ccccc1NC(=O)C(C)N1CCN(C/C=C/c2ccccc2)CC1 (stereo not given)	6.2	3.1	0.4	-7.3	-1.2	-2.0	.	.	.	.	.	.	.
Cc1ccc(CNC(=O)c2ccc(Cn3nc(C)cc3C)o2)cc1	-3.0	3.0	-0.2	.	-1.5	4.5	.	.	.	.	.	.	.
